# In the library only some 3.9% were active in any assay of this set; here they are far more common.
# Tb PFK inh – T. brucei PFK enzyme inhibition | O15648 | T. brucei PFK, ADP-Glo luminescence | Potency, µM (titrated, usually from 57.5 µM), without a hit: top-dose activity, negative = inhibition, usual class: inhibitors | 330,000 tested, 0.17% active | AID 485367;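 also: 0% = uninhibited 1x PFK enzyme wells and -100% = no-enzyme wells; nearly all actives have a fitted effect of over 60% in size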
# Target sequence (O15648 whole entry, looked up): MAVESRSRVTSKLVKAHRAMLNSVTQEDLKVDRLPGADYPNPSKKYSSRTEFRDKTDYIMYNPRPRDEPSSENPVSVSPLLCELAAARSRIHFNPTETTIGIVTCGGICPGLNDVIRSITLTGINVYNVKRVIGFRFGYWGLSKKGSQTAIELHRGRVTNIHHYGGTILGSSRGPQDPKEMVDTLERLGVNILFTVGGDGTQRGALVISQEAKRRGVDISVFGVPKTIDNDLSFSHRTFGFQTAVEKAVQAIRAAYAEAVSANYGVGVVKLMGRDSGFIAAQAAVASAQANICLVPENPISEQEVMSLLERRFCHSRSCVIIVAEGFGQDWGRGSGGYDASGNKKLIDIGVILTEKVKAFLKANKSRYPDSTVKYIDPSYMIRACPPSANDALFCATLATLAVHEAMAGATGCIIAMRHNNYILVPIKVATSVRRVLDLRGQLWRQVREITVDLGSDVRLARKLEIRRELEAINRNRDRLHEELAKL
#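 In TEA buffer at pH 8.0 with 5 mM MgCl2, enzyme (1.25 nM) converted F6P (0.5 mM) and ATP (0.1 mM) for 45 min at room temperature. ADP product was read by luciferase luminescence.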
# PLK1 PBD block – inhibitors of human PLK1 polo-box domain binding; P53350; Plk1 PBD binding of FITC phosphopeptide, fluorescence polarization; Potency, µM, for inactives: max response, negative = inhibition, hits mostly inhibitors; 360,000 tested, 2.8% active; AID 720504; also: series mostly up to about 57 µM; % is scaled to controls: 0 for no effect and ±100 for the full control effect; nearly all actives have a fitted effect of over 65% in size
# BRCA1 expr act – BRCA1 expression activation; MCF7-BRCA1-FFLuc reporter, luminescence, 48 h; response scale: scaled: vehicle 0%, 10 µM genistein 100%; Potency, µM (doses to about 46.1 µM), without a hit: top-dose activation, hits mostly activators; 380,000 tested, 1.1% active; AID 624202; also: nearly all actives have a fitted effect of over 80% in size
#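 Using MCF7 cells harboring a BRCA1 firefly luciferase reporter, plated 2 h before compound pinning, the screen measured luminescence after 48 h incubation. Responses were normalized to DMSO and 10 microM genistein, then fitted for concentration-effect.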
# VDR inh – vitamin D3 receptor (human) inhibition | VDR-SRC2-3 peptide fluorescence polarization, 2 h | Potency, µM, without a hit: max response, negative = inhibition, most hits filed as inhibitors | P11473 | 400,000 tested, 0.93% active; also: % is scaled to controls: 0 for no effect and ±100 for the full control effect
#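 Reagent solutions, kept cold and dark, are dispensed first; compounds are then pinned in at 23 nl, plates briefly spun, and incubated 2 h at ambient temperature. Inhibition of VDR–SRC2-3 peptide binding is read by fluorescence polarization.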
# Starred values were filed as active, the others as inactive; ? = inconclusive; / = no result given. Calls follow the shape of the dose curve; as a rule, active = well fitted curve in the direction sought with a large enough effect; inconclusive = small, poorly fitted or top-dose-only effect, or another doubt; inactive = no such curve, though single readings can be large; an effect the other way counts as inactive or inconclusive. Potency is read from the fitted curve at half-maximal effect.
SMILES,Tb PFK inh,PLK1 PBD block,BRCA1 expr act,VDR inh
Cc1ccc(NC(=O)c2ccccn2)c(Br)c1,1%,?,3.5µM*,7%
O=C(NC(=S)Nc1ncc(Br)cc1Br)c1cncc(Br)c1,/,-24%,-50%,16%
CC1CCN(CCCCOc2ccc(C(=O)c3ccccc3)cc2)CC1,-5%,27µM*,6%,-16%
CC1CCc2c(sc(NC(=O)Cn3nc(C(F)(F)F)c4c3CCCCC4)c2C#N)C1 (centres undefined),3%,27µM*,-3%,-21%
Cc1cccc(-c2noc(-c3ccc(NCc4cccnc4)c([N+](=O)[O-])c3)n2)c1,/,/,0%,-1%
CC(C)NS(=O)(=O)c1ccc(OCC(=O)Nc2ccc(F)cc2)cc1,-2%,24µM*,-18%,2%
S=C(Nc1ccc2cn[nH]c2c1)Nc1ccc(Cl)cc1Cl,4%,15µM*,-1%,?
O=C(CNC1CCCCCC1)c1cccs1,0%,30µM*,-12%,?
COc1ccc(-n2nnc(-c3nc(-c4cccs4)no3)c2N)cc1OC,/,/,/,11%
Cc1cc([N+](=O)[O-])ccc1NC(=O)c1ccco1,-6%,-3%,-5%,-16%
NCCC[C@@H](CC(=O)N[C@@H]1CCNC[C@H]1C(=O)N[C@H](CC(=O)N[C@@H](CCC(=O)O)CC(=O)O)Cc1c[nH]c2ccccc12)NC(=O)C[C@H](CO)NC(=O)[C@@H]1CCCC[C@H]1N,/,/,/,0%
COc1cc2c(NC3CCN(C)CC3)nc(N3CCCN(C)CC3)nc2cc1O,/,/,7%,/
Cc1ccc(C)c(-c2ccc(C(=O)O)o2)c1,/,/,/,126µM*
CCCC(=O)OC1(C(=O)CO)CCC2C3CCC4=CC(=O)CCC4(C)C3C(O)CC21C (centres undefined),/,/,/,4%
C/C=C\C=C\C(=O)N1CC2(CC(c3cccc(NC(=O)COc4ccc(Cl)cc4)c3)=NO2)C[C@H]1C(N)=O (some centres undefined),?,-11%,0%,89µM*
CC(C)(C)OC(=O)N1CC23CC(c4ccc(F)cc4)C(CC2S1(=O)=O)O3 (centres undefined),/,/,/,-2%
O=C(c1cc(-c2ccc(F)cc2)nc2ccccc12)N1CCC1,6%,2%,-10%,-3%
Cc1ccc(CONC(=O)c2ccccc2)cc1,1%,-2%,2.2µM*,12%
Cc1cccc(NC(=O)c2ccc(OC3CSC3)cc2)c1,-5%,-1%,11µM*,3%
O=C(COc1ccccc1C(=O)Nc1ccccc1)Nc1ccccc1F,/,/,-5%,/
C/C(=C\c1ccc(N)cc1)c1nc2ccccc2[nH]1,-1%,-7%,7.9µM*,1%
CC1(C)CC(=O)C(Sc2ccccc2)=C(O)C1,1%,12µM*,-1%,-14%
COc1ccc(/C=N/N(Cc2ccccc2)c2ccccc2)cc1O,-4%,17µM*,-61%,?
CCOCc1nnc(NC(=O)c2ccc(OC)cc2)s1,-7%,-2%,13µM*,25%
O=C(Cn1cnc2c(NCc3ccccc3)ncnc21)NCC1CCCO1 (centres undefined),1%,-2%,7%,-17%
SMILES,Tb PFK inh,PLK1 PBD block,BRCA1 expr act,VDR inh
CC(C)(C)OC(=O)N[C@@H](Cc1ccccc1)c1nnc(S(=O)(=O)Cc2cccc(F)c2)o1,-2%,6µM*,-82%,11µM*
CCN1CCN(Cc2ccc(NC(=O)Nc3ccccc3Cl)cc2)CC1,-3%,-5%,?,-3%
CC[n+]1c(/C=C/C=C2/N(C)c3ccccc3C2(C)C)sc2ccccc21,/,/,/,35µM*
Nc1c(Cl)cc(-c2csc(N3CCCC3c3nc4cc(Cl)c(N5CCCCC5)cc4n3CCCO)n2)cc1Cl (centres undefined),/,-17%,-41%,-4%
Cc1ccc2c(=O)c(C(=O)c3cccc(Cl)c3)cn(CC(=O)Nc3ccc4c(c3)OCCO4)c2n1,/,/,/,-2%
Cc1ccc(NC(=O)Cn2c(O)c(N=NC(N)=O)c3ccccc32)cc1,1%,-1%,-34%,-3%
COc1cc(/C=C/C(=O)Nc2cc(S(=O)(=O)N3CCOCC3)ccc2N2CCCC2)cc(OC)c1OC,-1%,6.7µM*,-47%,?
O=C(O)C(O)c1ccco1 (centres undefined),4.8µM*,27µM*,2%,-14%
CC(=O)c1cccc(Nc2ccc(Br)cc2)c1,/,2%,10µM*,/
CCC(NC(=O)Nc1cc(OC)ccc1OC)c1c(-n2cccc2)sc2c1CCN(CC)C2 (centres undefined),/,/,/,3%
CC(=NNC(=S)N1CCC1)c1ccccn1,/,-1%,?,-29%
COC(=O)c1ccccc1NC(=O)CCS(=O)(=O)c1ccc(Br)cc1,?,12µM*,22%,?
CN1OC[C@@H]2CN(C(=O)c3cccc4ccccc34)[C@H](c3ccccc3Br)C[C@@H]21,/,-10%,-3%,/
CC(=O)c1cccc(NC(=O)Nc2ccc3c(c2)CCC3)c1,2%,-1%,7.1µM*,9%

# High-throughput results deposited in PubChem by National Center for Advancing Translational Sciences (NCATS).
